Measurements as given in PubChem BioAssay.
Activity calls are given as the source filed them.

Experiments:
Albumin (Bos taurus) = Albumin (Bos taurus) (UniProt P02769); assay: bovine serum albumin binders on microarray, profiling panel, artefact control for SMM control protein annotation, biochemical, small-molecule microarray, Alexa647 label, 635/667 nm fluorescence (AID 1118); details: BSA-A647 binding, fluorescence 635 nm, higher = more signal;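 also: score merges 667 nm emission intensity and signal-to-noise per printed compound spot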
[1] = small-molecule microarray binders of probe aXIP, primary screen, biochemical, NeuroSMM set, 635/667 nm fluorescence (AID 1119); details: higher = more signal, called active from +8 up or from −8 down;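 also: probe is the protein aXip251-270 applied at 1 µg/mL to compound-printed slides; binding of probe to printed compounds measured as 667 nm fluorescence plus signal to noise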
[2] = small-molecule binders of probe aNOTCH3, primary screen, biochemical, small-molecule microarray, 635/667 nm fluorescence (AID 1120); details: higher = more signal;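 also: probe is a biotin-tagged antibody raised against NOTCH3 rather than NOTCH3 protein; score merges spot fluorescence near 667 nm with spot signal to noise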
[3] = small-molecule binders of probe aNOTCH2, primary screen, biochemical, small-molecule microarray, 635/667 nm fluorescence (AID 1121); details: higher = more signal;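 also: score merges feature fluorescence read at 667 nm with its signal to noise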
[4] = molecular target: Carbonic anhydrase 2 (Homo sapiens) (UniProt P00918); assay: CAII small-molecule binders, profiling panel, biochemical, small-molecule microarray, Alexa647-labelled CAII (AID 1122); details: CAII-A647 binding fluorescence, higher = more signal
[5] = COS7 lysate on small-molecule microarray, probe aHis, 635 nm (AID 1123); details: COS7 cell lysate, fluorescence, higher = more signal;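 also: z-score combines 667nm fluorescence intensity with signal-to-noise per printed compound spot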
[6] = compound binding in COS7 lysate, probe aLAP1, primary screen, cell lysate, small-molecule microarray (AID 1124); details: probe aLAP1, fluorescence, higher = more signal;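 also: lysate comes from COS7 cells expressing LAP1 and is applied at 0.3 µg/mL; score merges spot fluorescence near 667 nm with signal-to-noise over triplicate slides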
Sam68 (KHDRBS1) = assay: Sam68 small-molecule binders, primary screen, biochemical, small-molecule microarray, 635 nm fluorescence (AID 1125); details: small-molecule microarray binding, higher = more signal;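 also: score merges 667 nm channel intensity with signal to noise over triplicate slides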
[7] = tested on: Chordin-like protein 2 (CHRDL2); assay: CHRDL2 small-molecule binders, primary screen, biochemical, small-molecule microarray, 635 nm fluorescence (AID 1126); details: small-molecule microarray binding, fluorescence 635 nm; higher = more signal;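 also: printed compound slides probed with Chrdl2 protein at 4 µg/mL for 1 h at 4 C; score merges 667 nm emission intensity with signal to noise over three replicate slides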
[8] = molecular target: Concanavalin-A (Canavalia ensiformis) (UniProt P02866); assay: ConA small-molecule binders, primary screen, artefact control for SMM control protein annotation, biochemical, small-molecule microarray, Alexa647 label, 635 nm (AID 1127); details: ConA-A647 binding fluorescence, higher = more signal;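 also: z combines 667 nm emission intensity with signal-to-noise across three replicate slides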
[9] = anti-His antibody binders, primary screen, artefact control for SMM control protein annotation, biochemical, small-molecule microarray, 635 nm fluorescence (AID 1128); details: anti-His Alexa647 antibody binding, higher = more signal;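 also: score merges feature fluorescence with signal-to-noise for each printed compound spot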
[10] = tested on: Human papillomavirus type 1a E7 protein (residues 1-88); assay: HPV1a E7 small-molecule binders, primary screen, biochemical, small-molecule microarray, residues 1-88, 635 nm (AID 1129); details: small-molecule microarray binding, fluorescence 635 nm; higher = more signal
[11] = molecular target: Focal adhesion kinase 1 (Homo sapiens) (UniProt Q05397); assay: small-molecule microarray binders of FAK, primary screen, biochemical, 635/667 nm fluorescence, BSA, DTT (AID 1130); details: PTK2 binding, 635 nm fluorescence, higher = more signal;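 also: composite of spot emission at 667 nm and signal to noise over triplicate slides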
[12] = tested on: Fibrinogen (Alexa647-labelled); assay: fibrinogen binders on compound microarrays, profiling panel, artefact control for SMM control-protein annotation, biochemical, small-molecule microarray, 635/667 nm fluorescence (AID 1131); details: fibrinogen-A647 binding fluorescence, higher = more signal;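 also: z-score merges 667 nm fluorescence with per-spot signal-to-noise over triplicate slides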
[13] = molecular target: Follistatin (Homo sapiens) (UniProt P19883); assay: follistatin binders on small-molecule microarrays, primary screen, biochemical, small-molecule microarray, 635/667 nm fluorescence (AID 1132); details: FST binding, 635 nm fluorescence, higher = more signal
[14] = molecular target: Fibroblast growth factor 2 (Homo sapiens) (UniProt P09038); assay: FGF2 binders on small-molecule microarrays, primary screen, biochemical, small-molecule microarray, 635/667 nm fluorescence (AID 1133); details: small-molecule microarray binding, FGF2, fluorescence 635/667; higher = more signal
[15] = mitochondrial membrane potential change in A549 cells, profiling panel, cell-based, JC-1 fluorescence, basal, 24 h, 100 nL (AID 1138); details: higher = more signal;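 also: A549 lung adenocarcinoma cells under basal conditions with no added stimulus; test concentration not given here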
Lefty1 = Lefty1 binders on small-molecule microarrays, primary screen, biochemical, small-molecule microarray, 635/667 nm fluorescence (AID 1139); details: small-molecule microarray binding, fluorescence 635/667; higher = more signal
[16] = tested on: wheat germ agglutinin (Triticum aestivum), Alexa647-labelled; assay: wheat germ agglutinin binders on compound microarrays, profiling panel, artefact control for SMM control-protein annotation, biochemical, small-molecule microarray, 635/667 nm fluorescence (AID 1140); details: WGA-A647 binding, 635 nm fluorescence, higher = more signal;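 also: score merges 667 nm feature emission with signal to noise over triplicate slides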
[17] = molecular target: Luciferin 4-monooxygenase (Photinus pyralis) (UniProt P08659); assay: firefly luciferase enzyme inhibitors, primary screen, biochemical, luminescence, purified enzyme, 2006 set (AID 1141); details: SteadyGlo luminescence, 30 min, higher = more signal, called active from +8 up or from −8 down;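 also: cell-free assay with purified firefly luciferase at 100 ng per well in PBS; test concentration not given here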
Chain of Luciferin 4-monooxygenase (Photinus pyralis) (P08659 whole entry, looked up): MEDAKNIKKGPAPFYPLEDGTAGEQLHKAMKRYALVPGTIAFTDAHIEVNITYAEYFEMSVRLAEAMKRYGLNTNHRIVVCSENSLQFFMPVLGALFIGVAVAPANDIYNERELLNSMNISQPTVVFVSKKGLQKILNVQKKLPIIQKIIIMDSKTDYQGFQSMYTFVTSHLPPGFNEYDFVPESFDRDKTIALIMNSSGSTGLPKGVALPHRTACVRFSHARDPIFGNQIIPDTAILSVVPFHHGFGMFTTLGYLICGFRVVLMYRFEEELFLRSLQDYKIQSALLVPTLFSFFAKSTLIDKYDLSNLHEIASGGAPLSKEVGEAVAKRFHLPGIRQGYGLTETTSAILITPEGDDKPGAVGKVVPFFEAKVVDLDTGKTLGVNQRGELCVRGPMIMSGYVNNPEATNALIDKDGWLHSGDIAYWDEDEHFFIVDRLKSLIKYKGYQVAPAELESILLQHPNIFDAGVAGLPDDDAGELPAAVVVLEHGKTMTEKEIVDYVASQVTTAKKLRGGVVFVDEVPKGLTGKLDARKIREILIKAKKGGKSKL

Chain of Concanavalin-A (Canavalia ensiformis) (P02866 whole entry, looked up): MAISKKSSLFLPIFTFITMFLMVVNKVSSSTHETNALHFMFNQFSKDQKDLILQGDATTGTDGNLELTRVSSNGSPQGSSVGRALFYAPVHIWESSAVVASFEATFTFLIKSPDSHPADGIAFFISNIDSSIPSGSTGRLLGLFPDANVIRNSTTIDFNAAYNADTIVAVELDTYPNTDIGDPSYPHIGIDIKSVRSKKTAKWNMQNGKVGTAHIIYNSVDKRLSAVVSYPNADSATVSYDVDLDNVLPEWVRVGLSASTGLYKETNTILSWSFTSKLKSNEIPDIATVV
Chain of Albumin (Bos taurus) (P02769 whole entry, looked up): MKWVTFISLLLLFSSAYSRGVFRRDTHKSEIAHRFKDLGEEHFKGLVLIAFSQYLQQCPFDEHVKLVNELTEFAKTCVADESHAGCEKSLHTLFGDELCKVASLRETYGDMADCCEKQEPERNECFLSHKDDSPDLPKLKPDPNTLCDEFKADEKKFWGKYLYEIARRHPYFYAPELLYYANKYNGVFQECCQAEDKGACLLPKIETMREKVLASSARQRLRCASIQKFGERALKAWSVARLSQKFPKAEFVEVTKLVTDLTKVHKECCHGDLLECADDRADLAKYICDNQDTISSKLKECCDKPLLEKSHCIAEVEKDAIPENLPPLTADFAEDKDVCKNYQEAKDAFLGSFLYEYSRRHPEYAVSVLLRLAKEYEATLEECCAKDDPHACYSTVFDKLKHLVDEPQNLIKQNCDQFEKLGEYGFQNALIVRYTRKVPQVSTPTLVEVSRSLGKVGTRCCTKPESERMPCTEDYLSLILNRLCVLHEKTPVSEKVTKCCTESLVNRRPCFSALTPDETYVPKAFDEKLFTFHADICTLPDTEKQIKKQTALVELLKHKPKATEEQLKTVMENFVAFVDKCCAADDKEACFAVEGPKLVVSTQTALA
Chain of Fibroblast growth factor 2 (Homo sapiens) (P09038 whole entry, looked up): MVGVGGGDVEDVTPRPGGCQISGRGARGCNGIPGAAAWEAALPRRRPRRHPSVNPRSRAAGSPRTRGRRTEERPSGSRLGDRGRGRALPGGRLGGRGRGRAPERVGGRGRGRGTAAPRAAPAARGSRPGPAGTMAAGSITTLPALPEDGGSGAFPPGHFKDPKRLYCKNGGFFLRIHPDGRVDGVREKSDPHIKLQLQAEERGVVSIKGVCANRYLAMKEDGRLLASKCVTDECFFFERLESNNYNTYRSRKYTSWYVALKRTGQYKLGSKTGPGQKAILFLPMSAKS
Chain of Focal adhesion kinase 1 (Homo sapiens) (Q05397 whole entry, looked up): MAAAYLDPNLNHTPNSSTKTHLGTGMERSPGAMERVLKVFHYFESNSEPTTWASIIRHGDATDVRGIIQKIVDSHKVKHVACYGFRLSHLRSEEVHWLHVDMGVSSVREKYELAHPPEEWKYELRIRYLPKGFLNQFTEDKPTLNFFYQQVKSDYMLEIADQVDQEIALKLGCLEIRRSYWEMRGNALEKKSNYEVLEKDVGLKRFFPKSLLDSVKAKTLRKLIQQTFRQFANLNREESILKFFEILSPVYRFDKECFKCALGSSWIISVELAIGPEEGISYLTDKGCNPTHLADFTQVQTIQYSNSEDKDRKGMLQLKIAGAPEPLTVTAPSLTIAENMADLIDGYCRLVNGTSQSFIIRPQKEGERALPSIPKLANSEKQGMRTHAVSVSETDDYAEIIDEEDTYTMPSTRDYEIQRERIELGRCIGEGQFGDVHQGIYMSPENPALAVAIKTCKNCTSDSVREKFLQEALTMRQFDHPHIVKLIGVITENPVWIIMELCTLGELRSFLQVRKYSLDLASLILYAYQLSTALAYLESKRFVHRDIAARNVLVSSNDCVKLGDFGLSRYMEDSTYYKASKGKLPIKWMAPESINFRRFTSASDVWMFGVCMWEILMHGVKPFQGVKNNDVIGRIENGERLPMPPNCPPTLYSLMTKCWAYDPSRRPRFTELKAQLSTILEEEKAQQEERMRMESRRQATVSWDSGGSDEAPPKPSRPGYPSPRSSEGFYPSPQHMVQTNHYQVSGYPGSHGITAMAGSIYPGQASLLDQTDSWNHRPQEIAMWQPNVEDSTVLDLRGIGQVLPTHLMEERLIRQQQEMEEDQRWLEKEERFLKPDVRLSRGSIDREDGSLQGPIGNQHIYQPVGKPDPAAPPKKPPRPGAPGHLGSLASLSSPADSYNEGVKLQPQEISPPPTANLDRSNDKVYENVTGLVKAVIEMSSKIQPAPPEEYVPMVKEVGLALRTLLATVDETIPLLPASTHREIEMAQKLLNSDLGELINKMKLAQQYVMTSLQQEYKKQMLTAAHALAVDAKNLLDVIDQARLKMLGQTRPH
Chain of Follistatin (Homo sapiens) (P19883 whole entry, looked up): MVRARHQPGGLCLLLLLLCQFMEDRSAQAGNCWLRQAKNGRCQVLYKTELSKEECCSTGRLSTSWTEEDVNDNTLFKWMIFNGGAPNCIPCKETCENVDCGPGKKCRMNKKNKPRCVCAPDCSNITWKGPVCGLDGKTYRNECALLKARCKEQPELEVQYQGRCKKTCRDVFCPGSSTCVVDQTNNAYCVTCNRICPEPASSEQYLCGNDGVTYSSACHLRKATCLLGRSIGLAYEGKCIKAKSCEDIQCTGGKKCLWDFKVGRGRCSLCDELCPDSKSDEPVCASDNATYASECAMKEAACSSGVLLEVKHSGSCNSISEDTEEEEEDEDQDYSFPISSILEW

Structure (SMILES)	composite z-score (Albumin (Bos taurus))	composite Z-score [1]	composite z-score [2]	composite z-score [3]	composite z-score [4]	composite z-score [5]	composite z-score [6]	composite z-score (Sam68 (KHDRBS1))	composite z-score [7]	composite z-score [8]	composite z-score [9]	composite z-score [10]	composite z-score [11]	composite z-score [12]	composite z-score [13]	composite z-score [14]	z-score [15]	composite z-score (Lefty1)	composite z-score [16]	z-score [17]
C=CCC(OC(C)=O)[C@@H]1[C@@H](N(Cc2cccc3ccccc23)C(=O)c2ccc(C)cc2)c2cc(OCCCO)ccc2N1C(=O)c1ccc(-c2ccccc2)cc1 (stereo not given in full)	-0.0575	-0.0961 (inactive)	0.102	-0.0398	0.507	0.143	-0.105	-0.087	0.114	-0.227	-0.215	-0.0588	-0.0095	-0.5	0.679	0.26	2.6	-0.0451	-0.285	-1.18 (inactive)
Cc1ccc(S[C@]2(C(=O)NCCCN(C)C)CC(=O)N(C3CCCCC3)[C@@H]2c2ccc(CO)cc2I)cc1	-1.58	-0.102 (inactive)	0.0836	-0.107	0.442	1.51	0.379	-0.171	-0.801	-1.49	0.731	-0.171	-0.471	-1.32	-0.351	-0.29	3.41	-0.695	-1.54	-1.38 (inactive)
COc1cccc([C@H]2N[C@H](C(=O)O)CC[C@@H]2C)c1	-0.207	-0.269 (inactive)	-0.15	-0.129	0.0689	-0.146	-0.283	0.0672	0.135	0.334	0.184	0.335	0.163	0.363	0.0807	-0.0305	-0.14	0.223	-0.208	-0.128 (inactive)
C=C[C@H](OC)[C@@H](OC(=O)Nc1ccc(SC)cc1)c1ccc(O)c(F)c1	0.661	1.13 (inactive)	0.0864	-0.182	0.699	2.82	0.694	1.24	-0.267	0.187	0.705	0.0378	-0.264	0.756	0.171	0.781	-0.97	-0.0871	0.0251	-3.45 (inactive)
O=C1C[C@@](C(=O)NCCN2CCOCC2)(c2ccc([N+](=O)[O-])cc2)[C@@H](c2ccc(CO)cc2)N1C1CCCCC1	-0.218	-0.346 (inactive)	0.0597	0.188	0.656	1.79	0.596	1.17	0.395	1.06	0.926	0.666	-0.442	0.63	1.16	1.22	1.11	0.0031	0.43	-0.83 (inactive)
